# Laboratory results reported in the supplement of paper PMC13094657.
# ± gives the standard deviation of the averaged measurements.
# Columns and labels:
# MDA-MB-231 [1] = assay: cell viability relative to vehicle unstimulated control (fraction); higher = more viable cells; details: pre-treatment time: 18 h then 24 h IFNg/TNF
# MDA-MB-231 [2] = assay: kynurenine production, fold change vs DMSO IFNg/TNF control; higher = more kynurenine produced (less inhibition); details: pre-treatment time: 18 h then 24 h IFNg/TNF
# Method in brief: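 In 96-well plates, MDA-MB-231 cells (7 × 10^4/well) were given 24 h to settle, pre-treated for 18 h with each natural product in 0.1% DMSO, and stimulated for 24 h with IFNγ (1 U/ml) and TNF (6.25 ng/ml) at 37°C. Supernatants were processed with trichloroacetic acid and p-dimethylaminobenzaldehyde and read at 492 nm against 0–100 μM standards. In the first screening round, kynurenine production, as fold change over same-plate cytokine-stimulated vehicle wells, was averaged over duplicate plates.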
# 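Wherever cell viability relative to vehicle unstimulated control is given: viability of the cells left after supernatant collection, read with Deep Blue dye added for 4 h, as absorbance at 570 nm minus 600 nm.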
SMILES,cell viability (MDA-MB-231 [1]),kynurenine production (MDA-MB-231 [2])
COc1cc(C(=O)O[C@H]2[C@@H]3C=CO[C@@H](O[C@@H]4O[C@H](CO)[C@@H](O)[C@H](O)[C@H]4O)[C@@H]3[C@@]3(CO)O[C@@H]23)ccc1O [Picroside II] (compound dose: 10 uM),0.923 ± 0.039,0.919 ± 0.16
C[C@@]1(C(=O)O)CC[C@]2(C)CC[C@]3(C)C4=CC(=O)c5c(cc(O)c(O)c5C=O)[C@]4(C)CC[C@@]3(C)[C@@H]2C1 [Demethylzeylasteral] (compound dose: 10 uM),0.786 ± 0.1,0.294 ± 0.022
CC1=C2[C@H]3OC(=O)[C@@H](C)[C@@H]3CC[C@@]2(C)C=CC1=O [Santonin] (compound dose: 10 uM),0.9716 ± 0.0046,1.02 ± 0.023
C=C1[C@H](OC(=O)c2ccccc2)C[C@H]2[C@@H](/C=C(\C)C(=O)[C@@]3(OC(C)=O)C[C@H](C)[C@H](OC(=O)c4ccccc4)[C@@H]3[C@H]1OC(C)=O)C2(C)C [Euphorbia factor L2] (compound dose: 10 uM),1.07 ± 0.015,0.384 ± 0.048
CC(=O)OC(C)(C)/C=C/C(=O)[C@](C)(O)[C@H]1[C@H](O)C[C@@]2(C)[C@@H]3CC=C4[C@H](C[C@H](O)C(=O)C4(C)C)[C@]3(C)C(=O)C[C@]12C [Cucurbitacin B] (compound dose: 10 uM),0.396 ± 0.061,0.189 ± 0.096
CC(C)[C@]12O[C@H]1[C@@H]1O[C@@]13[C@@]1(C)CCC4=C(COC4=O)[C@@H]1C[C@@H]1O[C@@]13C2=O [Triptonide] (compound dose: 10 uM),0.637 ± 0.069,0.218 ± 0.019
